In the library only some 1.8% were active in any assay of this set; here they are far more common.
LYPLA1 inh: counter-screen for PME1 inhibitors: inhibitors of human LYPLA1; inhibition, % at 5.9 µM; O75608; recombinant LYPLA1, FP-Rh probe fluorescence polarization; 0.16% of 320,000 active;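 active = inhibition above the mean of all tested compounds plus 3 SD, set per campaign, cut at about 14% in these data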;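 also: inhibitors block serine hydrolase probe labeling of LYPLA1 so polarization falls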
Target sequence (O75608 whole entry, looked up): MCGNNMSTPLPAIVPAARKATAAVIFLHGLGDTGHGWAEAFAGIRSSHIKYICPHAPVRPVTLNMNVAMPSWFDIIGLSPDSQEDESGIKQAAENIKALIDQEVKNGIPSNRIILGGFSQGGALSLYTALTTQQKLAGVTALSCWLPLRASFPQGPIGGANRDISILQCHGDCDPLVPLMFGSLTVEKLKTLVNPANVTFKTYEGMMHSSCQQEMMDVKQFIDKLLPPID
GSTO1 counter: blocks human GSTO1 in RBBP9 counter-screen; P78417; recombinant GSTO1, activity-based probe fluorescence polarization; inhibition, % at 5.96 µM; 1.1% of 300,000 active; AID 1974;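 active = inhibition above the campaign mean inhibition plus 3 SD, cut at about 35% in these data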
Target sequence (P78417 whole entry, looked up): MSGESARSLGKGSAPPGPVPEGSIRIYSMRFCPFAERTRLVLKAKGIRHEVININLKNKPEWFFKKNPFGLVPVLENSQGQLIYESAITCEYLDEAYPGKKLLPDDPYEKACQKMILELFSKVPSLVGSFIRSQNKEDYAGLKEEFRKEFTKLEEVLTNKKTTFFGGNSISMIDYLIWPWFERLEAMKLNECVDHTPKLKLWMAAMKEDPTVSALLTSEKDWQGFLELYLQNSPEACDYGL
LYPLA2 inh: LYPLA2 (human) inhibition in PME1 counter-screen; recombinant LYPLA2, FP-Rh probe fluorescence polarization; inhibition, % at 5.9 µM; O95372; 0.38% of 320,000 active;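 active = inhibition above the screen-wide mean plus 3 SD, limit set per campaign, cut at about 26% in these data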
PAD4 inh: PAD4 (human) enzyme inhibition; Q9UM07; 0.41% of 330,000 active; recombinant PAD4, RCA probe fluorescence polarization; inhibition, % at 6.36 µM;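 active = percent inhibition above a cutoff equal to the mean of all tested compounds plus 3 SD, cut at about 15% in these data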
Fam108B counter: blocks mouse Fam108B hydrolase in RBBP9 counter-screen | recombinant Fam108B, FP-Rh probe fluorescence polarization | AID 1947 | 0.33% of 300,000 active | inhibition, % at 9.51 µM;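 active = inhibition above the screen mean inhibition plus 3 SD, computed separately per campaign, cut at about 18% in these data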;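 also: inhibitors lower polarization as less probe binds the enzyme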
PME-1 primary: blocks human protein phosphatase methylesterase 1; 0.53% of 320,000 active; inhibition, % at 5.9 µM; AID 2130; recombinant PME-1, FP-Rh probe fluorescence polarization;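 active = inhibition above the campaign mean of all compounds plus 3 SD, cut at about 26% in these data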;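 also: competitive labeling of PME-1 active site by serine hydrolase directed probe; inhibitors block probe labeling so polarization falls and inhibition rises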
PAD4 confirm: PAD4 (human) inhibition, confirmed; recombinant PAD4, RCA probe fluorescence polarization; inhibition, % at 6.36 µM; 28% of 1,200 active; shares compounds with PAD4 inh;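 active = mean inhibition across replicates above the hit cutoff set by the earlier primary screen, cut at about 15% in these data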;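 also: inhibitors block active-site labeling by the probe so polarization falls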
Of the large screens only hits and unclear results are named; the others gave an inactive call (follow-up assays come after a bar, where shown).

C=CCOc1ccc(C2OC34CCCCC3C(C#N)(C#N)C2(C#N)C(=N)O4)cc1 (configuration not stated)	PAD4 inh 15 | PAD4 confirm inactive
CCOc1cc(CN2CCN(c3cccc(C(F)(F)F)c3)CC2)ccc1OC	none
CC1=NN(c2ccccc2)C(=O)C1C=Nc1ccc(N(C)C)cc1 (configuration not stated)	GSTO1 counter 63, PAD4 inh 51 | PAD4 confirm inactive
COc1cccc(NC(=O)c2ccccc2-c2ccccc2C(=O)O)c1	PAD4 inh 18 | PAD4 confirm inactive
CCc1nnc(N/N=C/c2ccc(O)c(OC)c2)n1N	PAD4 inh 38 | PAD4 confirm inactive
COc1ccccc1C(=O)Nc1nc(-c2ccc(S(=O)(=O)N3CCOCC3)cc2)cs1	PAD4 inh 40 | PAD4 confirm 41
O=C(Cn1nc(C(=O)O)c2ccccc2c1=O)Nc1cccc(S(=O)(=O)N2CCCCCC2)c1	none (no result: LYPLA1 inh, GSTO1 counter, LYPLA2 inh, Fam108B counter, PME-1 primary)
CS(=O)(=O)c1cccc(C(=O)NCc2ccccc2)c1	PAD4 inh 35 | PAD4 confirm inactive
Cc1nnc(N/N=C/c2ccccc2F)n1N	PAD4 inh 31 | PAD4 confirm inactive
CC(C(=O)O)C(=O)O	PAD4 inh 39 | PAD4 confirm inactive
O=C(Nc1nnc(SCc2cccnc2)s1)C1CC(=O)N(c2ccc(F)cc2)C1 (configuration not stated)	none
COc1ccc(CCC(=O)NCCS(=O)(=O)N2CCN(c3ccc(F)cc3)CC2)cc1	none
O=[N+]([O-])c1ccc(O)c(C=Nc2ccc3c(c2)OCCO3)c1	none
S=c1[nH]nc(-c2cc(-c3ccccc3)n[nH]2)n1/N=C/c1cccc(Cl)c1	PAD4 inh 16 | PAD4 confirm inactive
Cc1cccc(NC(=O)/C(C#N)=C/c2ccccc2Cl)n1	none
Cc1cc(C)c(NC(=O)CSc2nc3ncc(Br)cc3[nH]2)c(C)c1	none
CCOC(=O)c1c(NC(=O)COC(=O)c2ccc([N+](=O)[O-])cc2)sc(C(=O)N(C)C)c1C	none
COc1ccccc1N1CCN(C(=O)CCC(=O)N2CCN(c3ccccc3OC)CC2)CC1	none
Cc1ccc(C(=O)O)cc1NC(=S)NC(=O)c1ccc(-c2ccc(Cl)cc2)o1	none
Nc1ccc(OC(=O)Nc2ccc(O)cc2)cc1	GSTO1 counter 59, PAD4 inh 73 | PAD4 confirm inactive
COc1ccc(C2C(C#N)=C(N)N(N(C)C)C3=C2C(=O)CCC3)cc1 (configuration not stated)	PAD4 inh 90 | PAD4 confirm inactive
COc1cc(SC#N)ccc1N=Cc1c(C)[nH]n(-c2cccc3ccccc23)c1=O	PAD4 inh 31 | PAD4 confirm 46
COCCNC(=O)C(c1cccnc1)N(Cc1ccc(C)cc1)C(=O)Cn1nnc2ccccc21 (configuration not stated)	none
Cn1c(SCC(=O)NNC(=O)c2ccccc2)nnc1C(F)(F)F	none (no result: GSTO1 counter, Fam108B counter)
CC(C)=CCC/C(C)=C/CNC(=O)C[C@H]1C[C@H](C(=O)N(C(C)C)C(C)C)[C@@]2(C)c3[nH]c4cc(CCC(=O)N(C)C)ccc4c3CCN2C1=O	none (no result: LYPLA1 inh, GSTO1 counter, LYPLA2 inh, Fam108B counter, PME-1 primary)
CCC(Sc1nc(C)cc(C)n1)C(=O)NC1=NN=C(c2ccc(C)cc2)CS1 (configuration not stated)	PAD4 inh 66 | PAD4 confirm 55
O=C(NCCCO)c1nnc(Cc2c(F)cccc2Cl)o1	PAD4 inh 50 | PAD4 confirm inactive
O=C(CN1CCCCC1)Nc1cccc(Oc2ccccc2)c1	none
CCCCc1cc(=O)oc2cc(O)ccc12	PAD4 inh 24 | PAD4 confirm inactive
O=C1NN(c2ccccc2)C(=O)/C1=C/c1coc2ccccc2c1=O	none
Cc1nc(SCC(=O)c2ccccc2)[nH]c(=O)c1Oc1ccc(Cl)cc1	PAD4 inh 21 | PAD4 confirm inactive
Cc1ccc(OC(=O)C2c3ccccc3Oc3ccccc32)cc1C	none
O=C(Nc1ccc(N2CCN(c3ccc(O)cc3)CC2)cc1)Oc1ccccc1	none
O=C(CSc1ccccn1)Nc1nonc1[N+](=O)[O-]	PAD4 inh 19 | PAD4 confirm inactive
O=C1CCCN1CCC1CCN(C2CC(=O)N(Cc3ccc(N4CCCC4=O)cc3)C2=O)CC1 (configuration not stated)	none
C[C@@H](O)CC(=O)O	none

Screening results: PubChem BioAssay, The Scripps Research Institute Molecular Screening Center
